Rows were chosen to be rich in hits. Some 2.7% of all compounds tested hit in one or more screens of this group.
12-LOX inh: ALOX12 (human) lipoxygenase inhibition; P18054; purified 12hLO, xylenol orange hydroperoxide absorbance; Potency, µM (series often up to 108 µM), hits mostly inhibitors; actives 1.1% (n = 580,000); AID 1671190
Target sequence (P18054 whole entry, looked up): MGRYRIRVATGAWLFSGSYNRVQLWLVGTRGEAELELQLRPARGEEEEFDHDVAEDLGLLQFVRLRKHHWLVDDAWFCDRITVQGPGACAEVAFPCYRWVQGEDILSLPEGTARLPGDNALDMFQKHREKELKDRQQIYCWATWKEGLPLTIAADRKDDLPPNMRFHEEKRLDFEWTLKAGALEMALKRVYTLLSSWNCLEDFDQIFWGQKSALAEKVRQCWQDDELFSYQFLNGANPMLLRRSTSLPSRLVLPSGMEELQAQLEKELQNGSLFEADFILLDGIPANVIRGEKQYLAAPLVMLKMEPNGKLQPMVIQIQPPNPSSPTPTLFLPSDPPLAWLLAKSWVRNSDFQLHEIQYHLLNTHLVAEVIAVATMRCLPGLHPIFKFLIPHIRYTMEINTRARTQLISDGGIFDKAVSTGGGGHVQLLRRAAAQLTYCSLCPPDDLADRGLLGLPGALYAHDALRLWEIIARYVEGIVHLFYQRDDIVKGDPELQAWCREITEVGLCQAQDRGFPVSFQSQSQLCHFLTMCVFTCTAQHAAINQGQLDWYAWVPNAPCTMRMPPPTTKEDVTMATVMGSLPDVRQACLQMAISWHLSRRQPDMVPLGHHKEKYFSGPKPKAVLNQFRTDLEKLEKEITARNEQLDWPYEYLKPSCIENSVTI
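Purified human 12hLO at 150 nM in 25 mM Hepes, 0.01% Triton X-100, pH 7.0, preincubated 15 min at room temperature with compound. Reaction started with 40 uM arachidonic acid, 30 min at room temperature. Hydroperoxide measured by Fe-xylenol orange, 573/405 nm absorbance ratio.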
LDHA inh: inhibitors of human lactate dehydrogenase A; P00338; purified LDHA, NADH/diaphorase-resazurin fluorescence; stronger effect = lower value; activity change, % (values are at about 110 or 230 µM); actives 0.15% (n = 480,000); AID 1347041; in the data active means activity change below about -30%; inconclusive means mostly about -25% to -30%
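Enzyme activity of human lactate dehydrogenase 5 (2 nM; 0.06 mM NADH, 0.2 mM pyruvate, 5 min, RT) is measured via a resazurin/diaphorase fluorescence readout of residual NADH.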
A549 viability: counter-screen for Nrf2 inhibitors: cytotoxicity in A549 cells; A549 ARE-Fluc cells, CellTiter-Fluor viability, 18-24 h; actives 0.16% (n = 390,000); AID 504648; Potency, µM (top dose mostly 46 µM), most hits filed as inhibitors
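A549 ARE_Fluc cells in 5% FBS OPTI-MEM were exposed to compounds in concentration-response for 18-24 h at 37 deg C. Viability was read by CellTiter-Fluor fluorescence (Ex 405/Em 525) after 30 min, before the luciferase read.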
ERG-DNA inh: ERG Ets/DNA interaction inhibition. P11308. fluorescence polarization, His-ERG Ets domain / labelled DNA. Potency, µM (doses to about 76.9 µM), most hits filed as inhibitors. actives 0.028% (n = 370,000). AID 624246; active means well fitted inhibition curve with a large enough effect in the polarisation, with a control signal flat; inconclusive means small, poorly fitted or top-dose-only effect, or effect the other way, or a change in a side signal; inactive means no such curve, though single readings can be large or run the other way; the % refers to the polarisation;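 further: polarization taken with two DNA probes labelled with fluorescein and Texas red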
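His-tagged ERG Ets domain (1 uM in the protein solution; 300mM KCl, 50mM Tris-HCl, 1mM EDTA, 1mM DTT, pH 7.5) received compound, then a probe mix of 5 nM fluorescein-DNA and 100nM Texas-615-DNA. Fluorescence polarization was read for both dyes.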
Nrf2 inh: blocks Nrf2 signaling; A549 ARE-Fluc reporter, luciferase luminescence, 18-24 h; Potency, µM (series often up to 46 µM), hits mostly inhibitors; actives 2.1% (n = 360,000); AID 504444; further: nearly all actives have a fitted effect of over 60% in size
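Quantitative HTS in A549 cells stably bearing an antioxidant response element-firefly luciferase construct. Inhibition of Nrf2-driven transcription was scored by luminescence after 18-24 h of compound exposure at 37 °C.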
Nrf2 activator: Nrf2 pathway activation. AREc32 ARE-luciferase reporter (MCF7-derived line), luminescence, 24 h. actives 0.31% (n = 410,000). AID 624171. Potency, µM (doses to about 46.1 µM), most hits filed as activators; further: nearly all actives have a fitted effect of over 65% in size
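AREc32_Fluc, 1000 cells/well, OPTI-MEM + 5% FBS, o/n 37 deg C 5% CO2; 23 nL cpd by pin tool, 24 hr; Steady-Glo 30 min RT, luminescence.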
A number is an active result; i = inactive; ? = inconclusive; nt = not tested or not shown; ! = not confirmed by another sample; [ ] = remark or other dose. Unless noted, the call rests on the fitted dose curve; in most records, active means well fitted curve in the direction sought with a large enough effect; inconclusive means small, poorly fitted or top-dose-only effect, or another doubt; inactive means no such curve, though single readings can be large; an effect the other way counts as inactive or inconclusive.

SMILES	12-LOX inh	LDHA inh	A549 viability	ERG-DNA inh	Nrf2 inh	Nrf2 activator
c1ccc(CN2CCC(NC3CCCC3)CC2)cc1	?	i	nt	nt	nt	nt
Cc1ccc(CNC(=O)C(=O)NCC2OCCN2S(=O)(=O)c2ccc3c(c2)OCCO3)cc1 (stereo not given)	i	i	i	i	10.3µM	i
Cc1cc([N+](=O)[O-])nn1CC(=O)Nc1sc2c(c1C(N)=O)CCCC2	i	i	i	i	i	i
O=C(Nc1cccc(F)c1)c1cccnc1NCCc1ccccc1	?	i	i	i	23.1µM	i
COc1ccc(-c2nc3cc(NC(C)=O)ccc3o2)cc1Cl	i	i	nt	nt	nt	nt
CCS(=O)(=O)NC(CCSC)C(=O)O (stereo not given)	?	i	nt	nt	nt	nt
COc1ccc(Cl)cc1NC(=O)CSC1=NN2CCCC(=O)N=C2S1	i	i	i	i	23.1µM	i
CCc1cccc(NC(=O)Nc2cccc(-c3ccc(N4CCOCC4)nn3)c2)c1	i	nt	nt	nt	nt	nt
N#CCN(CC#N)C(=O)Cc1cccs1	32µM	i	nt	nt	nt	nt
O=C(COC(=O)c1cc(S(=O)(=O)N2CCOCC2)ccc1N1CCCCC1)NC1CC1	i	i	nt	nt	nt	nt
CCC(NC(C)C)C(O)c1ccc(O)c(O)c1 (stereo not given)	10µM!	i	i	i	?	i
O=S(=O)(c1ccc2nc(-c3ccco3)c(-c3ccco3)nc2c1)N1CCOCC1	14.1µM	i	i	i	i	i
COC(=O)c1ccc(NC(=S)NC(=O)C2CCC2)cc1	?	i	i	i	i	i
Cc1ccc(NC(=S)NC(=O)C2CCCCC2)c(Br)c1	31.6µM	i	i	i	?	i
COc1cccc(CNC(=O)CSc2c3c(nc4ccc(Cl)cc24)CCCC3)c1OC	i	i	i	i	?	12.6µM
O=C(COc1ccc(C(=S)N2CCCC2)cc1)Nc1ccccc1C(F)(F)F	i	i	?	i	23µM	i
CCn1c(COc2c(C)cccc2C)nnc1SCC(=O)N1CCN(c2ccccc2)CC1	i	i	?	i	18.4µM	i
CC1=C(C#N)C(=O)NC(=O)/C1=C\c1ccc(-c2ccc(C)cc2[N+](=O)[O-])o1	11µM	i	i	i	i	i
CN1CCN(c2ncnc3scc(-c4ccccc4Cl)c23)CC1	i	i	i	i	?	i
O=C(CCCc1nc(-c2ccccc2)no1)Nc1cccc(S(=O)(=O)N2CCOCC2)c1	?	i	nt	nt	nt	nt
O=C(CSc1nnc2ccc(-c3cccs3)nn12)N1CCOCC1	i	i	nt	nt	nt	nt
CC(C)Cn1c(N2CCN(Cc3c(Cl)cccc3Cl)CC2)nc2c1c(=O)[nH]c(=O)n2C	?	i	nt	nt	nt	nt
Cc1ccc(S(=O)(=O)NCCC(=O)Nc2cc(S(=O)(=O)N(C)C)ccc2C)cc1C	i	i	i	i	7.3µM	i
O=C(O)c1nn(Cc2ccccc2)c(=O)c2ccccc12	i	-32	nt	nt	nt	nt
CNCc1ccc(OCc2cccc(Cl)c2)c(OC)c1	i	i	nt	nt	nt	nt
SMILES	12-LOX inh	LDHA inh	A549 viability	ERG-DNA inh	Nrf2 inh	Nrf2 activator
O=C(CN1CCN(c2cnn(-c3ccccc3)c(=O)c2Cl)CC1)Nc1ccc2[nH]c(=O)[nH]c2c1	i	i	nt	nt	nt	nt
CCN1C(=O)/C(=C/c2c(C)nn(C)c2C)SC1=S	10µM	i	i	i	nt	i
O=C(COC(=O)c1ccc2c(c1)NC(=O)CS2)Nc1cccc(Cl)c1	?	i	nt	nt	nt	nt
Nc1nnnn1NCc1ccc(-c2ccc(Cl)cc2)o1	i	i	nt	nt	nt	nt
COc1cc(OC)cc(-c2nn3c(CN4CCCCC4)nnc3s2)c1	?	i	nt	nt	nt	nt
COC(=O)CN1C(=S)N(c2ccc(Cl)cc2)C(=O)C1CC(=O)Nc1ccc(Cl)cc1 (stereo not given)	35µM	i	i	i	?	i
O=C(C(Sc1nncn1-c1ccccc1F)c1ccccc1)N1CCCCC1 (stereo not given)	?	i	nt	nt	nt	nt
CCOc1cccc(NC(=O)c2ccc(C)cc2)c1	i	i	nt	nt	nt	nt
O=C(Cc1c(O)c2ccccc2oc1=O)c1ccc(C(F)(F)F)cc1	i	i	i	i	i	i

Screens: PubChem, National Center for Advancing Translational Sciences (NCATS)
